PubChem BioAssay (Tox21)
“And” between values parts separate entries of the source, which are not always exact repeats. Equal values may be shown once. Records with an inconclusive call do not appear. A call without a number means that no potency is given here. The source made the active and inactive calls. Calls follow the shape of the dose curve; as a rule, active = well fitted curve in the direction sought with a large enough effect in the repeat runs; inconclusive = weak or mixed curves; inactive = no such curve, though single readings can be large; an effect the other way counts as inactive or inconclusive.

How the values were obtained:
[1] = Caspase-3/7 induction in CHO-K1 cells by small molecules, qHTS cell viability counter screen (AID 1346979); also: nearly all actives have a fitted effect of over 35% in size; also: potency is read from the fitted curve at half-maximal effect
Procedure, shortened: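 Wild-type CHO-K1 cells were seeded at 1,500 per well, rested 5hr at 37 C, then exposed to compounds in DMSO. After 16hr, CellTiter-Fluor reagent was added and fluorescence read 1hr later as the viability measure.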

[2] = Caspase-3/7 induction in CHO-K1 cells by small molecules, qHTS assay (AID 1346980); also: nearly all actives have a fitted effect of over 15% in size
Procedure, shortened: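 Wild-type cells were seeded at 1,500 per well and settled 5 hr at 37 C, 5% CO2, then exposed to DMSO-dissolved compounds for 17 hr. Caspase-Glo 3/7 reagent was added, and luminescence was read after 30min at room temperature.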

[3] = Caspase-3/7 induction in HepG2 cells by small molecules, qHTS cell viability counter screen (AID 1346981); also: series mostly up to about 92 µM; nearly all actives have a fitted effect of over 30% in size
Procedure, shortened: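 Multiplexed with the caspase-3/7 assay: HepG2 cells, 16 hr compound treatment, CellTiter-Fluor viability detection by fluorescence.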

[4] = biological target: Nuclear receptor subfamily 1 group I member 2 (Homo sapiens) (UniProt O75469); test: Human pregnane X receptor (PXR) small molecule agonists, qHTS assay (AID 1346982); also: nearly all actives have a fitted effect of over 35% in size; also: potency is read from the fitted curve at half-maximal effect
Sequence of Nuclear receptor subfamily 1 group I member 2 (Homo sapiens) (O75469 whole entry, looked up): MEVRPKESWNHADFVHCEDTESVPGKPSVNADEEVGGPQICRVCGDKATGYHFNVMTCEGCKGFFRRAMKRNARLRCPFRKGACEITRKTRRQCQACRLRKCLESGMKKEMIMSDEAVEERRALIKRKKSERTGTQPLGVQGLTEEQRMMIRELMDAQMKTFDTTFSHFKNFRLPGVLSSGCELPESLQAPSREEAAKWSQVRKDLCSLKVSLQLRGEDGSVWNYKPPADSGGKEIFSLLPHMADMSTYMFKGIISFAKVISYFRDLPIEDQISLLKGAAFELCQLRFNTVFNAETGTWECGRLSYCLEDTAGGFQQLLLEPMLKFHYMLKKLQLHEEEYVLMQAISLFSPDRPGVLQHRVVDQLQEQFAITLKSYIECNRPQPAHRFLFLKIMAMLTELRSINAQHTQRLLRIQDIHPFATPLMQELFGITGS
Procedure, shortened: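 We seeded PXR-Luc HepG2 cells in assay medium containing 5% charcoal-stripped FBS, added compounds 5 hr later, incubated 24 hr, and read luminescence with ONE-Glo reagent.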

[5] = biological target: Cytochrome P450 2D6 (Homo sapiens) (UniProt P10635); test: Cytochrome P450 Family 2 Subfamily D Member 6 (CYP2D6) small molecule antagonists: luciferase reporter qHTS assay (AID 1671196); also: nearly all actives have a fitted effect of over 50% in size; also: potency is read from the fitted curve at half-maximal effect
Sequence of Cytochrome P450 2D6 (Homo sapiens) (P10635 whole entry, looked up): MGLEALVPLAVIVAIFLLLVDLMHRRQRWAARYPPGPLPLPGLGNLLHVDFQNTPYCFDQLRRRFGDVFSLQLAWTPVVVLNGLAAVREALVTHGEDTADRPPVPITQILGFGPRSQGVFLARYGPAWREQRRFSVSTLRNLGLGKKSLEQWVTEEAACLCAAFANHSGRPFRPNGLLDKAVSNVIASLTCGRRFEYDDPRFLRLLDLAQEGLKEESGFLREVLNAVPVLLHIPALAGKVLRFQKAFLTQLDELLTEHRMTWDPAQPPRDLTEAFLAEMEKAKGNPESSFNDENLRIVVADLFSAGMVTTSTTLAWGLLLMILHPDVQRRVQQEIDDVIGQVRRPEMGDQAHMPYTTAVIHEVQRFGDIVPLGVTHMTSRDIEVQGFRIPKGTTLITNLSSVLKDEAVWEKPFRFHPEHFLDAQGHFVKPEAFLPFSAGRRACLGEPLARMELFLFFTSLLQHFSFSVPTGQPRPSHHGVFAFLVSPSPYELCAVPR
Procedure, shortened: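 Luminescence (RLU), read 20 min after detection reagent, indicated CYP2D6 conversion of proluciferin to luciferin during a 1 h NADPH-dependent reaction at room temperature.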

[6] = biological target: Cytochrome P450 2C19 (Homo sapiens) (UniProt P33261); test: Cytochrome P450 Family 2 Subfamily C Member 19 (CYP2C19) small molecule antagonists: luciferase reporter qHTS assay (AID 1671197); also: nearly all actives have a fitted effect of over 65% in size; also: potency is read from the fitted curve at half-maximal effect
Sequence of Cytochrome P450 2C19 (Homo sapiens) (P33261 whole entry, looked up): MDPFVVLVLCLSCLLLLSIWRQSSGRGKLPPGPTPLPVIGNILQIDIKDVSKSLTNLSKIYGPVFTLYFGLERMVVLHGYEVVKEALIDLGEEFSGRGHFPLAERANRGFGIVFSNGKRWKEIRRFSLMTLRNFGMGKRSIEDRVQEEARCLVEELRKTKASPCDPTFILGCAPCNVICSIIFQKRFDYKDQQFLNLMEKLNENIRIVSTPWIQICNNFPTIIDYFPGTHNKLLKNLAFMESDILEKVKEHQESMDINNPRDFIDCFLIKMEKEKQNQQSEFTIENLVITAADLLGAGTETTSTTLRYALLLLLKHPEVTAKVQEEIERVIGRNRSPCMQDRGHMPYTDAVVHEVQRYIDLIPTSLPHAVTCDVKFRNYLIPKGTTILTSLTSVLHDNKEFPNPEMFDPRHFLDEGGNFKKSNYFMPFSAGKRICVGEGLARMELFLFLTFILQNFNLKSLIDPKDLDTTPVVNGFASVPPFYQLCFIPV
Procedure, shortened: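 Inhibition of CYP2C19 was scored from loss of luminescence in a P450-Glo proluciferin substrate assay, NADPH-started and run 1 h at 37C, with ketoconazole as positive control.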

Row | Structure (SMILES) | Potency [1] | Potency [2] | Potency [3] | Potency [4] | Potency [5] | Potency [6]
1 | C=C(C)CCCC | inactive | inactive | inactive | inactive | inactive | inactive
2 | COC(=O)NCCC[Si](OC)(OC)OC | inactive | inactive | inactive | inactive | inactive | inactive
3 | c1ccc(Nc2cccc3ccccc23)cc1 | 61.9 µM (active) | inactive | inactive | 61.9 µM (active) and 30.6 µM (active) | 32.1 µM (active) | 5.09 µM (active) and 10 µM (active)
4 | Clc1cc(Cl)c(-c2c(Cl)c(Cl)cc(Cl)c2Cl)cc1Cl | inactive | inactive | inactive | inactive | inactive | inactive
